PubChem BioAssay (NCATS)
Results filed as inconclusive are left out. A call without a number means that no potency is given here. Unmarked numbers belong to inactive results. Calls of active or inactive are those of the source. Unless noted, calls follow the shape of the full dose curve.

Columns and labels:
[1] = qHTS for Inhibitors of the Functional Ribonucleoprotein Complex (vRNP) of Lassa (LASV) Arenavirus: LASV Primary Screen - GLuc reporter signal (AID 1347082; calls by dose curve; tested in HEK293 reporter line; also: nearly all actives have a fitted effect of over 60% in size)
[2] = qHTS for Inhibitors of the Functional Ribonucleoprotein Complex (vRNP) of Lassa (LASV) Arenavirus: Viability assay - alamar blue signal for LASV Primary Screen (AID 1347083; calls by dose curve; tested in HEK293 reporter line; also: nearly all actives have a fitted effect of over 80% in size)
[3] = target: Nucleoprotein (Lymphocytic choriomeningitis virus (strain Armstrong)) (UniProt P09992); assay: qHTS for Inhibitors of the Functional Ribonucleoprotein Complex (vRNP) of Lymphocytic Choriomeningitis Arenaviruses (LCMV): LCMV Primary Screen - GLuc reporter signal (AID 1347086); also: nearly all actives have a fitted effect of over 70% in size
[4] = qHTS for Inhibitors of the Functional Ribonucleoprotein Complex (vRNP) of Lymphocytic Choriomeningitis Arenaviruses (LCMV): Viability assay - alamar blue signal for LCMV Primary Screen (AID 1347085; calls by dose curve; tested in HEK293 reporter line; also: nearly all actives have a fitted effect of over 80% in size)
[5] = qHTS of pediatric cancer cell lines to identify multiple opportunities for drug repurposing: Primary screen for A673 cells (AID 1347092; active = well fitted cell-killing curve with a large enough effect; also: nearly all actives have a fitted effect of over 45% in size)
How it was run: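 A673 cells (500-1,000 cells/well) were treated 48 hours at 37 degrees C with compounds at 11-point (0.78 nM to 46 µM) or 8-point (0.59 nM to 46 µM) dilutions. Viability read by CellTiter-Glo luminescence; concentration-response curves fitted.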

[6] = qHTS of pediatric cancer cell lines to identify multiple opportunities for drug repurposing: Primary screen for SK-N-MC cells (AID 1347093; active = well fitted cell-killing curve with a large enough effect)
How it was run: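 Metabolically active cells were quantified by ATP-dependent luminescence (CellTiter-Glo, 15 min at room temperature) following 48 h treatment. Cells had been plated at 500-1,000 per well and settled for 5 h beforehand.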

[7] = qHTS of pediatric cancer cell lines to identify multiple opportunities for drug repurposing: Primary screen for Saos-2 cells (AID 1347097; active = well fitted cell-killing curve with a large enough effect; also: nearly all actives have a fitted effect of over 40% in size)
How it was run: (§1)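 Primary screen of approved and investigational compounds on cells in growth media at 37 degrees C, 5% CO2. MIPE set at 11-point and NPC set at 8-point dilutions; viability scored by ATP-based luminescence at 48 hours.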

[8] = qHTS of pediatric cancer cell lines to identify multiple opportunities for drug repurposing: Primary screen for SK-N-SH cells (AID 1347098; active = well fitted cell-killing curve with a large enough effect; also: nearly all actives have a fitted effect of over 65% in size)
How it was run: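 Cells (500-1,000/well) rested 5 h, then received compounds for 48 h; metabolically active cells were measured by CellTiter-Glo luminescence. Final concentrations spanned up to 46 µM (MIPE, 11-point) or 0.59 nM-46 µM (NPC, 8-point) in primary screens, 11-point in follow-ups.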

[9] = qHTS of pediatric cancer cell lines to identify multiple opportunities for drug repurposing: Primary screen for NB1643 cells (AID 1347099; active = well fitted cell-killing curve with a large enough effect; also: nearly all actives have a fitted effect of over 50% in size)
How it was run: as §1
Potency is read from the fitted curve at half-maximal effect.

Nucleoprotein (Lymphocytic choriomeningitis virus (strain Armstrong)), sequence (P09992 whole entry, looked up): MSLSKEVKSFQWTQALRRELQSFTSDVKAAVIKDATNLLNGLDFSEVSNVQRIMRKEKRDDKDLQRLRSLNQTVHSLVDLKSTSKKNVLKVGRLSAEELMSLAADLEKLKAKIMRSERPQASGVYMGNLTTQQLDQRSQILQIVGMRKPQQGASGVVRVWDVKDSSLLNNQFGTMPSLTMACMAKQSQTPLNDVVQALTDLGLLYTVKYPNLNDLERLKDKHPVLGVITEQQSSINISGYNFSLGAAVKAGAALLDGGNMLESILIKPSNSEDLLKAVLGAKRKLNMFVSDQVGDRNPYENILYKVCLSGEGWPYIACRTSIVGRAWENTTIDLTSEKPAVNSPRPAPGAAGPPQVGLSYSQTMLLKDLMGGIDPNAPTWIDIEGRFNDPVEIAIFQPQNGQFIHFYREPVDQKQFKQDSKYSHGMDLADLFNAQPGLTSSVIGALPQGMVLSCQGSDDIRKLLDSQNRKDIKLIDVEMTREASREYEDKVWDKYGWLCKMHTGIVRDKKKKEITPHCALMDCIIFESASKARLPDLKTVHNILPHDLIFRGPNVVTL

O=C(CS)Nc1ccccc1
Potency [1]: inactive
Potency [2]: inactive
Potency [3]: inactive

O=c1[nH]c2ccccc2n1CCCN1CCN(C(c2ccccc2)c2ccccc2)CC1
Potency [1]: inactive
Potency [2]: inactive
Potency [3]: inactive

O=c1[nH]c(=O)n([C@H]2C[C@H](O)[C@@H](CO)O2)cc1C(F)(F)F
Potency [1]: inactive
Potency [4]: 15.8 µM (active)
Potency [3]: inactive

CN1CCC(=C2c3ccccc3CCc3cccnc32)CC1
Potency [1]: inactive
Potency [2]: inactive
Potency [3]: inactive

O=C(NOCC1CC1)c1ccc(F)c(F)c1Nc1ccc(I)cc1Cl
Potency [1]: inactive
Potency [4]: inactive
Potency [3]: inactive

O=C(Nc1ccc([N+](=O)[O-])cc1Cl)c1cc(Cl)ccc1O
Potency [1]: inactive
Potency [4]: inactive

O=Cc1ccc(O)c(O)c1O
Potency [1]: inactive
Potency [4]: inactive
Potency [3]: inactive

COC[C@@H](c1ccc(C(F)(F)F)cc1)N1CCN(C2(C)CCN(C(=O)c3c(C)ncnc3C)CC2)C[C@H]1C
Potency [1]: inactive
Potency [4]: 38.5 µM (active)

CCCCCCCCCCCCCCCC[N+](C)(C)Cc1ccccc1
Potency [1]: inactive
Potency [4]: inactive

CC(CNC1CCCCC1)OC(=O)c1ccccc1 (stereo not drawn)
Potency [1]: inactive
Potency [2]: inactive
Potency [3]: inactive

CCC(=O)O[C@]1(C(=O)CCl)[C@@H](C)C[C@H]2[C@@H]3CCC4=CC(=O)C=C[C@]4(C)[C@@]3(F)[C@@H](O)C[C@@]21C
Potency [1]: inactive
Potency [4]: inactive
Potency [3]: inactive

CN1CCC(=C2c3ccccc3CC(=O)c3sccc32)CC1
Potency [1]: inactive
Potency [4]: inactive
Potency [3]: inactive

COc1cc(N)c(Cl)cc1C(=O)NC1CCN(CCCOc2ccc(F)cc2)CC1OC (stereo not drawn)
Potency [1]: inactive
Potency [2]: inactive
Potency [3]: inactive

O=C(O)c1cccc(-c2noc(-c3ccccc3F)n2)c1
Potency [1]: inactive
Potency [2]: inactive
Potency [3]: inactive

CC1(C)O[C@@H]2C[C@H]3[C@@H]4CCC5=CC(=O)CC[C@]5(C)[C@@]4(F)[C@@H](O)C[C@]3(C)[C@]2(C(=O)CCl)O1
Potency [1]: inactive
Potency [2]: inactive
Potency [3]: inactive

CCO[C@@H]1O[C@H](C(COCc2ccccc2)OCc2ccccc2)[C@H](OCc2ccccc2)[C@H]1O (stereo partly drawn)
Potency [1]: inactive
Potency [4]: inactive
Potency [3]: inactive

CC(NCCC(c1ccccc1)c1ccccc1)c1ccccc1 (stereo not drawn)
Potency [1]: inactive
Potency [4]: inactive

CN(C)CCCOc1nn(Cc2ccccc2)c2ccccc12
Potency [1]: inactive
Potency [2]: inactive
Potency [3]: inactive

COc1ccc2cc3[n+](cc2c1OC)CCc1cc2c(cc1-3)OCO2
Potency [1]: 27.3 µM (active)
Potency [4]: inactive
Potency [3]: 19.3 µM (active)

Clc1ccc(Nc2nnc(Cc3ccncc3)c3ccccc23)cc1
Potency [1]: inactive
Potency [4]: inactive
Potency [3]: inactive

CCOC(=O)c1ccc(C#Cc2ccc3c(c2)C(C)(C)CCS3)nc1
Potency [1]: inactive
Potency [2]: inactive
Potency [3]: inactive

C[C@@H]1CN(CCCn2c3ccccc3c3ccccc32)C[C@H](C)N1
Potency [1]: inactive
Potency [4]: inactive
Potency [3]: inactive

c1ccc(CC2=NCCN2)cc1
Potency [1]: inactive
Potency [2]: inactive
Potency [3]: inactive

N[C@@H](Cc1cc(I)c(O)c(I)c1)C(=O)O
Potency [1]: inactive
Potency [2]: inactive
Potency [3]: inactive

CC(=O)N(CC(=O)N(C)C)c1ccccc1
Potency [1]: inactive
Potency [2]: inactive
Potency [3]: inactive

COc1cc(N)c(Cl)cc1C(=O)NC1CCN(Cc2ccccc2)CC1
Potency [1]: inactive
Potency [4]: inactive
Potency [3]: inactive

CCCCOc1ccc(CC(=O)NO)cc1
Potency [1]: inactive
Potency [4]: inactive
Potency [3]: inactive

O=C(CCCN1CCN(c2ccc(F)cc2)CC1)NC1c2ccccc2CSc2ccccc21 (stereo not drawn)
Potency [1]: 24.3 µM (active)
Potency [4]: inactive

O=C1OC2(c3ccccc31)c1cc(I)c(O)c(I)c1Oc1c2cc(I)c(O)c1I
Potency [1]: inactive
Potency [2]: inactive
Potency [3]: inactive

COc1ccc(CCN2CCC(Nc3nc4ccccc4n3Cc3ccc(F)cc3)CC2)cc1
Potency [1]: inactive
Potency [2]: inactive
Potency [3]: inactive

CCOC(=O)Nc1ccc(NCc2ccc(F)cc2)nc1N
Potency [1]: inactive
Potency [4]: inactive
Potency [3]: inactive

CCCCCN=C(N)N/N=C/c1c[nH]c2ccc(OC)cc12
Potency [2]: inactive

O=C(Nc1ccc(Cl)cc1)Nc1ccc(Cl)c(C(F)(F)F)c1
Potency [4]: 14.1 µM (active)

COc1cc(O)c(C(=O)c2ccccc2)cc1S(=O)(=O)O
Potency [1]: inactive
Potency [3]: inactive

Clc1ccccc1C(c1ccccc1)(c1ccccc1)n1ccnc1
Potency [2]: inactive
Potency [4]: inactive
Potency [3]: inactive

COc1ccc2c3c1O[C@H]1[C@@H](O)C=C[C@H]4[C@@H](C2)N(C)CC[C@@]341
Potency [5]: 23.8 µM (active)
Potency [6]: 33.7 µM (active)
Potency [7]: 37.8 µM (active)
Potency [8]: 17.4 µM (active)
Potency [9]: 23.8 µM (active)

C[C@@H]1C[C@H]2[C@@H]3CCC4=CC(=O)C=C[C@]4(C)[C@@]3(Cl)[C@@H](O)C[C@]2(C)[C@@]1(OC(=O)c1ccco1)C(=O)CCl
Potency [3]: inactive

CC(C)n1nc(-c2cc3cc(O)ccc3[nH]2)c2c(N)ncnc21
Potency [2]: 1.78 µM (active)
Potency [3]: 1.78 µM (active)

CCCSS/C(CCO)=C(\C)N(C=O)Cc1cnc(C)nc1N
Potency [1]: inactive
Potency [3]: inactive

CCCS(=O)c1ccc2nc(NC(=O)OC)[nH]c2c1 (stereo not drawn)
Potency [1]: inactive
Potency [3]: inactive

COC(=O)c1nc(Cl)c(Cl)nc1N
Potency [4]: inactive
